{
  "source": "PubChem BioAssay AID2278",
  "about": "(National Center for Advancing Translational Sciences (NCATS), 2010)",
  "note": "Records with an inconclusive call do not appear. Where a call stands in place of a potency, no number is given. Active and inactive are the calls of the source. Calls come from the whole dose curve; as a rule, active = well fitted curve in the direction sought with a large enough effect; inconclusive = small, poorly fitted or top-dose-only effect, or another doubt; inactive = no such curve, though single readings can be large or run the other way.",
  "data": [
    {"biological_target": "Group 10 secretory phospholipase A2 (Mus musculus) (UniProt Q9QXX3)", "sequence (Q9QXX3 whole entry, looked up)": "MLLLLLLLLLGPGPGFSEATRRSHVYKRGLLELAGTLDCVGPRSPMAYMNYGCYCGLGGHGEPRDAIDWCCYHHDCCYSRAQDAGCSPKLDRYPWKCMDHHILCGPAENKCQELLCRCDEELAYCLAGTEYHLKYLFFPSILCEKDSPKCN", "assay": "Secondary Assay for Inhibitors of Ubiquitin-specific Protease USP2a: PLA2 Counterscreen", "settings": "purified murine PLA2, NBD C6-HPC fluorescence; series mostly up to 57.5 µM", "excerpt": "NIH Molecular Libraries Screening Centers Network [MLSCN] NIH Chemical Genomics Center [NCGC] MLSCN Grant: XO1-MH079852-01 PI Name: Nicholson, Ben. Progenra Inc, Malvern, PA NCGC Assay Overview: Homeostasis of cellular proteins is maintained through a combination of synthesis and degradation. The pathway that accounts for the majority of protein degradation is the ubiquitin-proteasomal pathway. Ubiquitin (Ub) is highly conserved in all cells and the generation of a multi-Ub chain typically targets proteins for degradation by the proteasome. However, ubiquitination is highly reversible and dynamic. Deubiquitination, the reverse process, is catalyzed through the action of enzymes referred to as isopeptidases or deubiquitinating enzymes (DUBs). This group of enzymes is collectively responsible for maintaining adequate pools of free ubiquitin and regulating the ubiquitination status of cellular proteins. The class of DUBs referred to as the ubiquitin-specific proteases (USP) family functions endoproteolytically to cleave Ub chains from a wide range of protein substrates. USP2a deubiquitinates fatty acid synthase (FASN) which has recently been identified as an emerging oncology target. To identify inhibitors of USP2a a cell-free assay was employed. This is assay is a counterscreen used for the for the USP2a-PLA2 coupled assay. In this assay the murine PLA2 reporter enzyme is screened alone using NBD C6-HPC (Invitrogen) as a fluorogenic substrate.\nNCGC Assay Protocol Summary: The assay buffer, prepared fresh at the day of the assay, contains 20mM Tris-HCl pH 8.0, 2mM CaCl2, 2mM beta-mercaptoethanol, 0.1% DMSO. 3ul of 10nM (5nM final) free PLA2, which is stored on ice, is dispensed into a medium-binding black solid Kalypsys 1,536 well plate using the Aurora BioRaptr. The assay plate is then pinned with 23nL compound with the Kalypsys pintool. The controls were pinned as follows: row 31 2M NEM and row 32 DMSO. Subsequently, 3uL 40uM (20uM final) NBD C6-HPC (stored on ice and protected from light) were dispensed into the plate using the BioRaptr dispenser. Plates were read immediately on an Envision (Perkin Elmer) plate reader using wavelengths of Ex 460nm /Em 535nm. Then, the assay plates were incubated for 2.5 hours and read again on the Envision using the same settings. Data were normalized to the to AC100 inhibition (NEM). Concentration-response curves were fitted to the normalized data and the concentration-response curves were then classified based on curve quality (r2), response magnitude and degree of measured activity. The time zero reading was used to flag fluorescence artifacts. Keywords: ubiquitination, deubiquitination, proteases, profluorescent, MLSMR, MLSCN, NIH Roadmap, qHTS, NCGC", "values": [
      {"smiles": "Cc1ccc([C@H]2Nc3ccc(S(=O)(=O)Nc4cccc(Cl)c4C)cc3[C@H]3C=CC[C@H]32)cc1", "Potency": "inactive"},
      {"smiles": "CCCCn1c(SCC(=O)NCCCOC)nc2c(sc3ccccc32)c1=O", "Potency": "inactive"},
      {"smiles": "CC(=O)Nc1ccc(NC(=O)Cn2nc(C(=O)Nc3ccc(C)cc3)ccc2=O)cc1", "Potency": "inactive"},
      {"smiles": "CCC(C)NC(=O)CSc1nc2cc3c(cc2c(=O)n1Cc1ccc(C(=O)NCCc2ccc(OC)c(OC)c2)cc1)OCO3", "note": "(stereo not given)", "Potency": "inactive"},
      {"smiles": "Cc1ccc(-n2nc3c(=O)n(CCCC(=O)NCCc4ccccc4Cl)nc(C)c3c2C)cc1", "Potency": "inactive"},
      {"smiles": "Oc1c(C(Nc2ccccn2)c2ccccc2F)ccc2cccnc12", "note": "(stereo not given)", "Potency": "inactive"},
      {"smiles": "COC(=O)c1c(NC(=O)CS(=O)(=O)c2ccc(C)cc2)sc2c1CCCCC2", "Potency": "inactive"},
      {"smiles": "COc1ccc(Cl)cc1NC(=O)CSc1nc(=O)[nH]c2c1CCC2", "Potency": "inactive"},
      {"smiles": "COc1ccc(C2=CC(c3cccc(C)c3)n3nnnc3N2)cc1", "note": "(stereo not given)", "Potency": "inactive"},
      {"smiles": "Cc1nnc(SCC(=O)NCc2ccccc2F)c2nn(-c3ccc(Cl)cc3)c(C)c12", "Potency": "inactive"},
      {"smiles": "CCOc1ccc(C2=C(C(C)=O)Sc3nnc(C)n3N2C(C)=O)cc1", "Potency": "inactive"},
      {"smiles": "COc1ccc(C(=O)/C=C/c2cn(CC(O)CN(CC(C)C)CC(C)C)c3ccccc23)cc1OC", "note": "(stereo not given)", "Potency": "inactive"},
      {"smiles": "CCCc1cc(=O)oc2c3c(ccc12)OCN(Cc1ccc(OC)cc1)C3", "Potency": "inactive"},
      {"smiles": "O=C(CCS(=O)(=O)c1ccccc1)N(Cc1cccnc1)c1nc2c(Cl)cccc2s1", "Potency": "inactive"},
      {"smiles": "Cc1nn(C(=O)c2cccc([N+](=O)[O-])c2C)c(C)c1S(=O)(=O)N1CCCCCC1", "Potency": "inactive"},
      {"smiles": "Cc1cc(C)c2nc(N(Cc3cccnc3)C(=O)CCS(=O)(=O)c3ccccc3)sc2c1", "Potency": "inactive"},
      {"smiles": "COc1cc(C2C(C(=O)Nc3ccccc3C)=C(C)Nc3nc(SCc4cc(C)ccc4C)nn32)ccc1O", "note": "(stereo not given)", "Potency": "inactive"},
      {"smiles": "O=C(CSc1nc(=O)n(Cc2ccccn2)c2c1CCC2)Nc1ccccc1", "Potency": "inactive"},
      {"smiles": "COc1ccc(C2C=C(c3ccc(Br)cc3)Nc3nnnn32)c(OC)c1", "note": "(stereo not given)", "Potency": "inactive"},
      {"smiles": "O=C(CSc1nc2ccsc2c(=O)n1-c1ccc(Br)cc1)NCc1ccccc1", "Potency": "inactive"},
      {"smiles": "O=c1c(O)c(-c2cc(O)c(O)c(O)c2)oc2cc(O)cc(O)c12", "Potency": "inactive"},
      {"smiles": "Cc1cc(C)cc(NC(=O)c2sc3nc4n(c(=O)c3c2C)N=C(c2ccccc2)CS4)c1", "Potency": "20 µM (active)"},
      {"smiles": "CCCCCC(=O)N1c2ccccc2C(C)(c2ccccc2)CC1(C)C", "note": "(stereo not given)", "Potency": "inactive"},
      {"smiles": "COc1ccc2c(c1)c1c(c(=O)n(-c3ccc(OC)c(OC)c3)c(=O)n1Cc1ccccc1C)n2C", "Potency": "inactive"},
      {"smiles": "Cc1c(C(=O)N(C)C)sc2c1c(=O)n(-c1ccc(Cl)c(Cl)c1)c(=O)n2CC(=O)Nc1ccc(Br)cc1F", "Potency": "inactive"},
      {"smiles": "CCc1cccc(NC(=O)CSc2ncccc2C(=O)Oc2ccccc2Cl)c1", "Potency": "inactive"},
      {"smiles": "Cc1ccc2scc(N3CCN(c4cccc(C(F)(F)F)c4)CC3)c(=O)c2c1", "Potency": "inactive"},
      {"smiles": "CCOC(=O)C1CCCN(c2c(C(=O)c3ccc(C)cc3)cnc3ccc(OCC)cc23)C1", "note": "(stereo not given)", "Potency": "inactive"},
      {"smiles": "CCc1ccc(C(=O)c2c(N)c(-c3nc(-c4ccc5c(c4)OCO5)cs3)c3ccccn23)cc1", "Potency": "inactive"},
      {"smiles": "CCC(=O)C1=C(c2ccc(OC)c(OC)c2)N(C(=O)CC)n2c(CC)nnc2S1", "Potency": "inactive"}
    ]}
  ]
}
